Screening data deposited in PubChem by ICCB-Longwood Screening Facility, Harvard Medical School.
This is a sample that favours compounds with a hit; in the whole collection about 1.5% have one here.
PV pol inh: poliovirus RdRp elongation inhibitors, primary screen, biochemical, fluorescence polarization, total intensity | Genome polyprotein (Poliovirus type 1 (strain Mahoney)), P03300 | poliovirus polymerase elongation; stronger effect = lower value | % elongation, % (compound at 16.7 µg/mL) | 150,000 tested, 0.66% active | AID 588519, 2011; in the data active = % elongation below about 90%
Target sequence (P03300 1749-2209 limits assumed): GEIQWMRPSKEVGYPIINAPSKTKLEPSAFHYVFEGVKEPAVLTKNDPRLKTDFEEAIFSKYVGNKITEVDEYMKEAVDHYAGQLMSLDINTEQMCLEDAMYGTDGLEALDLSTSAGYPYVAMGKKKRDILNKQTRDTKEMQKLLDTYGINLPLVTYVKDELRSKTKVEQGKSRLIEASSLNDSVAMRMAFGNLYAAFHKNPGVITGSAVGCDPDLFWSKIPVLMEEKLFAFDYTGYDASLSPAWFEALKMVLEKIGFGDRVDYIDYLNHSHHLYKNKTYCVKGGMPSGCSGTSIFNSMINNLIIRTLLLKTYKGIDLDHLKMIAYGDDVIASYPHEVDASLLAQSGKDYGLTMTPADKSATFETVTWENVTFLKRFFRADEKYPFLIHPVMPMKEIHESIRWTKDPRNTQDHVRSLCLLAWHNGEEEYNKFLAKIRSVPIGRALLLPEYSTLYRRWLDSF
MbtI inh: MbtI salicylate synthase inhibitors, primary screen, biochemical, fluorescence intensity; P9WFX0; inhibition, % (test concentration not listed); purified MbtI enzyme, fluorescence intensity read-out; 100,000 tested, 0.89% active; in the data active = inhibition mostly above about 56%, no sharp cut-off; inactive = mostly below about 77%
MenB inh: M. tuberculosis MenB inhibitors, primary screen, biochemical, absorbance; MenB enzyme assay, absorbance read-out; inhibition, % (concentration not given with the values); 100,000 tested, 0.43% active; AID 540299, 2011; 1,4-dihydroxy-2-naphthoyl-CoA synthase (Mycobacterium tuberculosis (strain ATCC 25618 / …; in the data active = inhibition above about 21%, passing the limit was not always enough
* = called active by the depositor; / = not tested or not shown.

SMILES | PV pol inh | MbtI inh | MenB inh
CCC(=O)N1CCN(c2ccc(N)cc2)CC1 | 104 | 0 | -53
O=C(Nc1ccc(I)cc1)c1nsc(Cl)c1Cl | 102 | -2 | 6
CN(C(=O)COC(=O)C1(c2ccc(F)cc2)CCCC1)c1ccccc1 | 102 | -7 | /
COc1cccc(N2CC(NC(=O)/C=C\c3ccc4c(c3)OCO4)CC2=O)c1 (stereo not given) | 81* | / | /
CCCCc1ccc(Oc2cc(N3CCOCC3)nc(-c3ccccc3)n2)cc1 | 101 | 6 | -29
COc1ccc(C(=O)NCC23C=CC(O2)C2C(=O)N(c4ccccc4C)C(=O)C23)cc1 (stereo not given) | 103 | 65* | -1
COc1ccc(-c2nnc(SCc3nc(N)nc(Nc4ccccc4C)n3)o2)cc1OC | 103 | 1 | -7
COC(=O)C1=C(C)Nc2ccccc2S1 | 107 | 58* | -11
O=C(CSc1nc2scc(-c3cccs3)c2c(=O)n1-c1ccccc1)NCc1ccco1 | 106 | / | -31
CCc1ccc(N2C(=O)CC(Sc3ccccc3N)C2=O)cc1 (stereo not given) | 98 | -1 | -4
CCc1ccc(N2C(=O)CC(Sc3nnc(N)s3)C2=O)cc1 (stereo not given) | 101 | 101* | 4
CCn1c(O)c(C=Nc2ccc(Cl)c(C(=O)O)c2)c(=O)[nH]c1=O | 101 | -81 | 10
Cc1ccccc1N(C(=O)c1cccs1)c1nc2ccccc2s1 | 105 | 1 | 7
O=C(Sc1ccc(Cl)cc1)c1cnn(-c2ccccc2)c1C(F)(F)F | 105 | 54* | -21
Cc1cccc2sc(N(CCN(C)C)C(=O)C3COc4ccccc4O3)nc12 (stereo not given) | 101 | 10 | -3
CCCC(=O)N(Cc1nc2ccccc2c(=O)[nH]1)C1CCCC1 | 108 | 0 | -58
COC(=O)c1sc(=S)n(-c2cccc(C)c2)c1N | 95 | 33 | -21
O=C(NCc1ccccc1)C1CCC1 | 102 | / | -3
COC(=O)c1nnn(-c2nonc2N)c1CN(C)C | 102 | -8 | -27
CC(=O)N/C(=C\c1ccccc1)C(=O)OCc1c(C)noc1C | 102 | 7 | 5
c1ccc(-c2nnc(-c3ccccc3)n2-c2ccncc2)cc1 | / | -11 | /
COc1cc2c(cc1OC)C(COc1ccc3c(C)cc(=O)oc3c1)N(C(=O)c1cccc(C)c1)CC2 (stereo not given) | 102 | / | /
Cc1c(-c2ccccc2)sc(N)c1C(=O)N1CCCCC1 | 70* | 84 | -13
CCOC(=O)c1c(N)sc(N)c1C(=O)OCC | 98 | 97* | 1
CN1CCN(c2ccc(Nc3ccnc4cc(Cl)ccc34)cc2Cl)CC1 | 89* | / | 0
SMILES | PV pol inh | MbtI inh | MenB inh
CCS(=O)(=O)c1ccc2oc(Nc3ccc(C(C)C)cc3)nc2c1 | 70* | 65 | -20
C=CCn1cnnc1SCc1nnc(-c2ccco2)o1 | 104 | 3 | -25
NCc1ccc(C(=O)O)o1 | 100 | -7 | -22
O=C(CSc1cccc[n+]1[O-])NCC1CCCCC1 | 105 | -2 | -8
Fc1ccc(NC(=S)Nc2ccccc2)cc1 | 103 | / | -3
COc1cccc(-c2cc(C(F)(F)F)nc(SC3CC(=O)C4OCC3O4)n2)c1 (stereo not given) | 108 | / | -4
Cc1ccccc1Nc1nc(N)nc(COC(=O)CCCN=C2NS(=O)(=O)c3ccccc32)n1 | 86* | -8 | -1
O=C(NCCn1ccc2ccccc21)c1cccc2ccccc12 | 101 | 7 | -18
COc1ccc2c(c1)Cc1sc(NC(=O)c3ccccc3C)nc1-2 | 83* | / | /
CCN(CC)CCNC(=O)c1ccc(Cn2c(=O)c3cccn3c3cccnc32)cc1 | 107 | / | /
N#C/C(=C(/O)C1CC1)c1nc2ccccc2s1 | 101 | 92* | /
CC(C)c1ccccc1NN | 79* | / | 11
CCCN1COc2ccc3c(-c4ccccc4)cc(=O)oc3c2C1 | 104 | 20 | -19
O=c1[nH]ncc(N2CCOCC2)c1Cl | / | -2 | /
Cc1cc(Cl)ccc1NC(=O)c1cccc(NC(=O)N2CCSc3ncccc32)c1 | 111 | / | /
CC1=C(C)C(=O)C(N2CCOCC2)=CC1=O | 95 | 0 | -28
Cn1ncc(S(=O)(=O)Cc2ccccc2)c(Cl)c1=O | 98 | 90* | 4
Cn1c(CSc2cc(C(F)(F)F)nc3ccccc23)n[nH]c1=S | 100 | 65* | 4
O=C(O)CO/N=C/c1ccccc1 | 98 | -10 | 6
COC(=O)c1c(NC(=O)COc2cc(C)c(Cl)c(C)c2)sc2c1CCCC2 | 90* | / | /
CC(C)(C)SCC(=O)O | 84* | -7 | 7
COC(=O)/C=C/C(=O)Nc1ccccc1 | 101 | 101* | -11
CN(C)C(=O)COc1ncnc2ccc(Br)cc12 | 105 | -9 | -21
Nc1cc(N)nc(Sc2ncnc3ccccc23)n1 | 101 | 11 | -18
COc1cccc(NC(=S)Nc2ccc(S(N)(=O)=O)cc2)c1 | 99 | 23 | -21
SMILES | PV pol inh | MbtI inh | MenB inh
O=c1c2ccccc2[nH]c(=S)n1Nc1ccccc1 | 99 | -3 | -9
COc1ccccc1N1C(=O)NC(=O)/C(=C\C=C\c2ccco2)C1=O | 99 | 73* | -183
COc1cccc(C2N(Cc3ccccc3)C(=O)C2(F)F)c1OC (stereo not given) | 89* | 0 | /
COc1cc(C(=O)n2nc(C)c(Sc3ccc(Cl)cc3)c2C)cc(OC)c1OC | 103 | / | /
CCc1nnc(NC(=O)C2CCCO2)s1 (stereo not given) | 106 | 4 | -25
COc1ccc(-c2sccc2C(C)C(=O)O)cc1 (stereo not given) | 105 | 6 | 27*
CCn1cc2c(n1)-c1c(oc(C(=O)Nc3ccc(Cl)cc3)c1C)CC2 | 88* | 10 | 10
NS(=O)(=O)c1ccc(-n2ncc(Cl)c(Cl)c2=O)cc1 | 86* | 3 | -7
CCOC(=O)c1ccc(NC(=O)Cn2c(=O)cc(C(F)(F)F)c3c(C)nn(C)c32)cc1 | 108 | / | /
O=C(CC1S/C(=N/N=C2\CSC(=O)N2)NC1=O)Nc1ccccc1 (stereo not given) | 100 | 9 | -38
O=C1N=C(N2CCOCC2)SC1=C1CCCCC1 | 101 | -4 | -20
COc1ccc(N2CCN(CCNc3nc4ccccc4n4c(C)nnc34)CC2)cc1 | 102 | 18 | 7
O=C(CN1CCN(C(=O)c2ccccc2)CC1)Nc1cccc2nsnc12 | 103 | -4 | 5
CC(C)C1Oc2ccccc2N(CC(=O)N(CCCN2CCOCC2)Cc2ccc(F)cc2)C1=O (stereo not given) | 101 | 0 | 4
CC(=O)c1ccc(NC(=O)Cn2c(=O)oc3cc(S(=O)(=O)N4CCCCC4)ccc32)cc1 | 106 | / | /
CC1=C(C(=O)Nc2ccccc2)C(c2ccco2)C(C#N)=C(SCC(=O)Nc2ccccc2)N1 (stereo not given) | 102 | 17 | 39*
Cc1csc(C/C(N)=N/O)n1 | 102 | 0 | 1
